Hits are enriched below; roughly 2.9% of the tested compounds scored in any of these assays.
mIDH1 inhibitor – inhibitors of human mutant IDH1 R132H | O75874 | IDH1-R132H enzyme, NADPH consumption, diaphorase/resazurin fluorescence | Potency, µM (highest dose often 76.6 µM), for the others: at the highest dose activity change, negative = inhibition, hits mostly inhibitors | actives 0.093% (n = 390,000) | AID 602179; further: potency means the concentration at half of the fitted maximal effect; on the % scale 0 is the no-effect control and ±100 the full control effect; nearly all actives have a fitted effect of over 65% in size
Target sequence (O75874 whole entry R132H, stated change not applied): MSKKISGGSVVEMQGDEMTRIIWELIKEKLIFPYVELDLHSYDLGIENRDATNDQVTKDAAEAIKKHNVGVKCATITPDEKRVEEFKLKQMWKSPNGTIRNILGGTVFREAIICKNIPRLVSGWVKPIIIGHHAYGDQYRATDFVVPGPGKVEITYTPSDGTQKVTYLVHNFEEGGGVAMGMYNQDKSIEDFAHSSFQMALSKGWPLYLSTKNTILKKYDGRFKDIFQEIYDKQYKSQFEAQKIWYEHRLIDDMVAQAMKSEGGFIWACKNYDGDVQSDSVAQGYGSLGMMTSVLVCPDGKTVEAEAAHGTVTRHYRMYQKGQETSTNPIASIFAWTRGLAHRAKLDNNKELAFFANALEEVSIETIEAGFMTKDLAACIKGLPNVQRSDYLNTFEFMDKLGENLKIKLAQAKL
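IDH1-R132H (0.5 ug/mL) preincubated 30 min with compound, then NADPH (0.016 mM) and alpha-KG (2 mM) added; 80 min at RT, pH 7.5. Remaining NADPH coupled via diaphorase/resazurin to fluorescence (540/590 nm); concentration-response curves normalized to no-enzyme control.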
Integrin act MD – activators of alpha7 integrin expression for muscular dystrophy; alpha7betagal myoblasts, beta-gal FDG fluorescence, 48 h; Potency, µM (doses to about 38.3 µM), for inactives: top-dose activation, hits mostly activators; actives 0.064% (n = 350,000); AID 624291;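 further: potency means the concentration at half of the fitted maximal effect; 100% = response of the positive control SU9516; nearly all actives have a fitted effect of over 60% in size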
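alpha7betagal+/- myoblasts (passage 13, 250/well) treated 48 h at 37C with compounds at 1:260 dilution of DMSO stock. Lysed, then beta-galactosidase activity read as FDG fluorescence (ex 480/em 540) after 30 min, with pre-read for autofluorescence.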
B2AR arrestin – beta2AR (human) beta-arrestin recruitment activity | Potency, µM (doses to about 46.1 µM), for the others: at the top dose activation, actives largely listed as activators | AID 492947 | actives 0.02% (n = 330,000) | P07550 | beta-arrestin recruitment to beta2AR, cell-based reporter;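 further: potency means the concentration at half of the fitted maximal effect; 0% = DMSO controls and full agonism = EC100 isoproterenol or metaproterenol; nearly all actives have a fitted effect of over 65% in size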
D3 ag – agonists of human D3 dopamine receptor | P35462 | D3R DiscoveRx beta-arrestin cells, luminescence, 90 min | max activation, % | actives 0.58% (n = 410,000); in the data active means max activation above about 30%; further: 0% is about no effect
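Cells at 1500/well, incubated overnight, then treated with pinned compounds (dopamine as control) for 90 min at 37 degrees C. DiscoveRx reagent added for 30 - 60 minutes at room temperature; luminescence read.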
DRD3 antagonist – D3 dopamine receptor (human) antagonism | P35462 | D3R cells, DiscoveRx beta-arrestin luminescence, antagonist mode; hits give low values | max response, negative = inhibition, % | actives 2.5% (n = 360,000) | AID 652054; in the data active means max response below about -50%; inconclusive means no clear call, values can overlap the other calls; further: on the % scale 0 is the no-effect control and ±100 the full control effect
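Cells plated overnight at 1500 cells/well, then exposed to library compounds with dopamine controls for 90 minutes at 37 degrees C. DiscoveRx reagent added for 30–60 minutes at room temperature; luminescence read, quantitative HTS format.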
The depositor's hits bear a star; ? = inconclusive; . = no result shown. Unless noted, the call rests on the fitted dose curve; in most records, active means well fitted curve in the direction sought with a large enough effect; inconclusive means small, poorly fitted or top-dose-only effect, or another doubt; inactive means no such curve, though single readings can be large; an effect the other way counts as inactive or inconclusive.

SMILES	mIDH1 inhibitor	Integrin act MD	B2AR arrestin	D3 ag	DRD3 antagonist
O=C(CCN1CCN(c2ccccc2)CC1)c1ccc(Br)cc1	12%	?	0%	-3	-60*
CCCCCCN1CCN(c2ccc(Cl)cc2)CC1	3%	13%	1%	-4	?
CC[C@H]1C2C[C@H]3[C@@H]4N(C)c5ccccc5C45C[C@H](C2[C@H]5O)N3[C@@H]1O (stereo partly drawn)	-3%	.	0%	-9	-55*
CCOC(=O)[C@]12Cc3c(cc(OC)c(OC)c3OC)[C@H]1N(C)C(=O)c1ccccc12	.	.	.	-4	-63*
CC(Cc1ccccc1)NCCn1cnc2c1c(=O)n(C)c(=O)n2C (stereo not drawn)	.	.	.	-21	.
O=C(COc1ccccc1)N1CCN(CC(O)COc2ccccc2)CC1 (stereo not drawn)	0%	-17%	0%	-13	-74*
Fc1ccc(CCNCc2ccc(Cl)c(Cl)c2)cc1	-2%	-18%	0%	-32	-72*
CCCCNC(C)(C)[P+](=O)O	.	.	.	-18	.
O=C1CC(N2CCC(n3c(=O)[nH]c4ccccc43)CC2)C(=O)N1Cc1ccccc1 (stereo not drawn)	-4%	-10%	0%	1	-16
CN1CCN(CCC(C#N)(c2ccccc2)c2ccccc2)CC1	2%	0%	0%	-1	-80*
CCOC(=O)[C@]12Cc3c(cc(OC)c(OC)c3OC)[C@H]1N(CCC(=O)OC)C(=O)c1ccccc12	.	.	.	-11	0
COc1ccc(C[C@@H]2c3cc(O)c(OC)cc3CCN2C)cc1O	-6%	42%	-1%	-31	-117*
CCC1=CCN(CCc2c(C)[nH]c3ccccc23)CC1	10%	-15%	.	-56	-63*
CN1CCCN(C(=O)COc2cccc(C(F)(F)F)c2)CC1	0%	8%	-1%	2	-89*
C=CC(=O)NCNC(=O)C=C	-6%	.	0%	-88	-76*
CC(=O)OCC1=C(C(=O)O)N2C(=O)[C@@H](N)[C@H]2SC1	.	.	.	-11	.
CN1CCC(c2c[nH]c3ccc(O)cc23)CC1	-4%	.	.	-1	?
O=[N+]([O-])c1ccc(N2CCCCC2)c2ncccc12	24%	14%	-1%	-3	-21
COc1ccc2c3c1O[C@H]1[C@H](O)CC[C@H]4[C@@H](C2)N(C)CC[C@@]341	.	.	.	5	.
CC(=O)OC1N=C(c2ccccc2)c2ccccc2NC1=O (stereo not drawn)	3%	-1%	0%	8	-50*
COc1ccccc1N1CCN(Cc2ccc(Cl)cc2Cl)CC1	2%	-30%	0%	-29	-85*
CCN[C@H](C)Cc1cccc(C(F)(F)F)c1	.	.	.	-27	.
O=C1NC(=O)C2(Cc3ccccc3N3CCCC32)C(=O)N1c1cccc(Cl)c1 (stereo not drawn)	-2%	-9%	0%	2	8
O=P(CN1CCN(c2ccccc2)CC1)(N1CCCCC1)N1CCCCC1	5%	11%	0%	1	?
COc1cccc(C(=O)CCN[C@@H](C)[C@H](O)c2ccccc2)c1	.	.	.	-12	.
SMILES	mIDH1 inhibitor	Integrin act MD	B2AR arrestin	D3 ag	DRD3 antagonist
CCN1C[C@]2(COC)[C@H](O)C[C@H](OC)[C@@]34[C@@H]5C[C@@]6(O)[C@H](OC(=O)c7ccccc7)[C@@H]5[C@@](OC(C)=O)([C@@H]([C@H](OC)[C@H]23)[C@@H]14)[C@@H](O)[C@@H]6OC	.	.	.	-16	.
COc1ccccc1N1CCN(Cc2ccc(F)cc2)CC1	1%	18%	0%	-4	-82*
CC1(C)COC(Nc2cccc(Cl)c2)=N1	12%	14%	0%	14	-55*
CCOC(=O)[C@]12Cc3cc(Cl)ccc3[C@H]1N(C1CCCCC1)C(=O)c1ccccc12	.	.	.	-9	-80*
COc1cc2c(cc1O)[C@@H]1Cc3ccc(OC)c(O)c3CN1CC2	35%	.	0%	-89	-100*
CN1CN(c2ccccc2)C2(CCN(CCCSc3ccccc3NC(=O)/C=C/c3ccccc3)CC2)C1=O	2%	-57%	.	-10	-107*

High-throughput results: PubChem, National Center for Advancing Translational Sciences (NCATS)
